Compound activity deposited in PubChem BioAssay by National Center for Advancing Translational Sciences (NCATS).
TDP1 cell CPT – growth inhibition of DT40 Tdp1-/-;hTDP1 cells with camptothecin (screen for TDP1 inhibitors); Potency, µM (top dose mostly 46.2 µM), inactives show at the highest dose activity change, negative = growth inhibition, hits mostly inhibitors; chicken DT40 Tdp1-/-;hTDP1 cells + 20 nM CPT, ATP luminescence, 48 h; AID 686979; 12% of 420,000 active; note: potency is the fitted concentration of half-maximal effect; nearly all actives have a fitted effect of over 55% in size
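Cell growth measured by CellTiter-Glo luminescence after a minimum 48 h, 37 C compound exposure with 20 nM CPT in Tdp1-knockout DT40 cells stably expressing hTDP1, seeded 400/well; qHTS titration format.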
TDP1 inh – blocks human tyrosyl-DNA phosphodiesterase 1. Potency, µM (top dose mostly 130 µM), for the others: at the highest dose activity change, negative = inhibition, usual class: inhibitors. recombinant TDP1, AlphaScreen DNA substrate cleavage. Q9NUW8. AID 485290. 0.28% of 350,000 active; note: potency is the fitted concentration of half-maximal effect; nearly all actives have a fitted effect of over 40% in size
Target sequence (Q9NUW8 whole entry, looked up): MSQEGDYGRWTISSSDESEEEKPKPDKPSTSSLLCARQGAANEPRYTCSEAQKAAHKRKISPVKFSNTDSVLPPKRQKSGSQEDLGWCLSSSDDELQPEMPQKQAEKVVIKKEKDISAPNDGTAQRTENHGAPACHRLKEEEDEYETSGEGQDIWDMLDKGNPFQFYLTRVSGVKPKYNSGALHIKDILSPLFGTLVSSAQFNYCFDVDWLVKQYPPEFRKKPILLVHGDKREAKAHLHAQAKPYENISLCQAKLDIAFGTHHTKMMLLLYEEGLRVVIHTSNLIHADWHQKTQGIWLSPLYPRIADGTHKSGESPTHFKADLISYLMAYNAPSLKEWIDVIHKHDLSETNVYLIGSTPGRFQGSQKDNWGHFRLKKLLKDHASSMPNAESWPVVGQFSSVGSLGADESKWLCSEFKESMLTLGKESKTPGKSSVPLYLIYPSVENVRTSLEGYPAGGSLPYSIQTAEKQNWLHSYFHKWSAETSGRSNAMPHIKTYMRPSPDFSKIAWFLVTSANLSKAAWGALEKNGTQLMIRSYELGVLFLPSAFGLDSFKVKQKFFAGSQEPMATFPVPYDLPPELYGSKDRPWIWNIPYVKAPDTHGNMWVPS
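Steps: enzyme plus compound, 15 min RT; add biotin/phosphotyrosine-FITC oligonucleotide (15 nM final), react 5 min; add donor/acceptor beads (10 ug/ml final), 10 min; read AlphaScreen. Tdp1 at 1 nM final.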
ELG1 DNA repair – ELG1-dependent DNA repair inhibition | Potency, µM (titrated, usually from 46.1 µM), inactives show top-dose activity change, negative = inhibition, usual class: inhibitors | HEK293T ELG1-luciferase reporter, luminescence, 16 h; DNA damage induced by 5-fluorouridine | 2.3% of 330,000 active | AID 504467; note: potency is the fitted concentration of half-maximal effect; nearly all actives have a fitted effect of over 55% in size
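Luminescence from the luciferase reporter, measured 30 min after ONE-Glo reagent at room temperature, was the read-out. Beforehand, 2,000 cells per well were exposed for 16 hr at 37 °C to 5-fluorouridine together with compound or vehicle.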
IL-1B inflam inh – inflammasome signaling inhibition, IL-1 beta readout. THP-1 LPS/ATP IL-1B secretion, AlphaLISA, 16 h; stronger effect = lower value. activity change, % at 57.5 µM. 4.7% of 360,000 active. AID 743279; in the data active = activity change below about -50%; inconclusive = mostly about -30% to -49%
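Secreted IL-1B measured by AlphaLISA bead assay after 16 h compound exposure of THP-1 cells; compounds (final up to 57.5 uM) added 1 h before LPS (250 ng/mL) and ATP (1.25 mM) stimulation; lower signal means less secretion.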
Giardia kill – kills Giardia lamblia | 0.15% of 340,000 active | activity change, % at 7.66 µM, hits read low | Giardia lamblia trophozoite viability; in the data active = activity change below about -80%; inconclusive = between about -30% and that limit;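 note: parasites exposed to compound for two days anaerobically before the ATP read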
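ATP-content bioluminescence gauges trophozoite survival. Cells (100/well) receive compound and incubate anaerobically for 48 hrs at 37 deg C; detection reagent follows for 15-30 min at room temperature.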
TDP1 cell noCPT – qHTS for Inhibitors of human tyrosyl-DNA phosphodiesterase 1 (TDP1): qHTS in cells in absence of CPT; DT40 Tdp1-/- hTDP1 cells, no CPT, ATP luminescence, 48 h; Potency, µM (titrated, usually from 46.2 µM), without a hit: top-dose activity change, negative = growth inhibition, actives largely listed as inhibitors; 15% of 420,000 active; AID 686978, 2013; note: potency is the fitted concentration of half-maximal effect; nearly all actives have a fitted effect of over 55% in size
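No-CPT arm: Tdp1-/-;hTDP1 DT40 cells (400/well) plus compounds, incubated ≥48 hr at 37 °C. Readout CellTiter-Glo luminescence.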
Numbers without * were called inactive; ? = inconclusive; . = no result shown; [ ] = another dose, or the depositor's remark. Hits are enriched below; roughly 19% of the tested compounds scored in any of these assays. Unless noted, calls come from the whole dose curve; as a rule, active = well fitted curve in the direction sought with a large enough effect; inconclusive = small, poorly fitted or top-dose-only effect, or another doubt; inactive = no such curve, though single readings can be large; an effect the other way counts as inactive or inconclusive. % is set by controls: 0 for no effect and ±100 for the full control effect.

SMILES	TDP1 cell CPT	TDP1 inh	ELG1 DNA repair	IL-1B inflam inh	Giardia kill	TDP1 cell noCPT
NS(=O)(=O)c1ccc(NCc2ccccc2OCc2ccc(F)cc2)cc1	?	9%	?	-16	-6	18µM*
CCOc1ccccc1NC(=O)c1nc(S(=O)(=O)Cc2cccc(C)c2)ncc1Cl	1.2µM*	5%	?	0	27	0.65µM*
O=C(Nc1ccncc1)c1cc(S(=O)(=O)N2CCCCC2)ccc1Cl	9.2µM*	-7%	-30%	25	-1	?
Cc1ccc([N+](=O)[O-])cc1-c1[nH]c(-c2ccc(O)c(O)c2)nc1-c1ccccc1	16µM*	12%	?	3	-4	16µM*
CC(C)C(O)(C#CCN1CCCCC1)C(C)C	-5%	5%	-2%	5	-7	-13%
O=C(N[C@@H]1CCC(=O)N(CC[C@H](Sc2ccccc2)c2ccccc2)CC1)OCc1ccccc1	?	.	?	?	17	23µM*
CCOC(=O)/C=C/C(=O)Nc1cccc([N+](=O)[O-])c1	1.6µM*	-2%	6%	-65*	8	4.1µM*
CCC1CN(C(=O)N2CCC(C(=O)NCCCc3ccccc3)CC2)c2ccccc2O1 (centres undefined)	16µM*	8%	.	.	.	?
N#Cc1ccccc1NC(=O)C(=O)NCCCN1CCCC1=O	-3%	.	?	0	-15	-3%
COc1cc(NC(=O)CN2CCCN(Cc3cccc(F)c3)S2(=O)=O)cc(OC)c1	?	5%	.	.	.	?
COc1ccccc1NC(=O)/C=C/c1ccc2c(c1)OCO2	16µM*	3%	?	6	-4	?
CC(=O)C1=C(O)C(=Cc2ccccc2)OC1=O	2%	.	.	-12	.	?
O=C(NCc1ccccc1)C12CN(Cc3ccccc3)CC1C(c1ccc([N+](=O)[O-])cc1)=NO2 (centres undefined)	?	10%	?	?	-9	?
Cc1cc(C(=O)CSc2nncs2)c(C)n1Cc1ccco1	-17%	0%	?	11	-9	12µM*
CCn1ccnc1CN(C)C(=O)C1CCC(=O)N(CCc2cccc(F)c2)C1 (centres undefined)	2%	1%	?	-6	-9	-1%
COc1ccc(N2CCN(C(=O)CSc3nc(-c4ccc(C(C)C)cc4)no3)CC2)cc1	18µM*	5%	.	.	.	12µM*
Cn1sc2ccccc2c1=O	2.3µM*	.	.	-100*	.	1.6µM*
Cc1ccccc1-c1cc(C(=O)NCc2ccco2)nn1CC1CC(c2cccc([N+](=O)[O-])c2)=NO1 (centres undefined)	16µM*	3%	?	-26	1	?
O=C(NCc1ccc(F)cc1)c1cnc(N2CCCCC2)c2ccccc12	?	-8%	.	.	.	?
COc1ccc(-n2cc(-c3ccc(OC(F)F)cc3)[n+]3c2CCCCC3)cc1	1.3µM*	2%	5.2µM*	?	5	0.82µM*
Cc1cccc(Cn2c(=O)n(Cc3ccccc3)c(=O)c3c2c2cc(C)ccc2n3C)c1	-5%	6%	.	.	.	-19%
CCOC(=O)c1[nH]c(C)c(C(=O)c2cc(F)ccc2F)c1C	0.82µM*	1%	29%	54	-1	0.82µM*
S=C(NCCCc1ccccc1)Nc1ccc(Cl)cc1	?	1%	-5%	?	-12	?
O=S(=O)(c1cccc(-c2nnc(SCc3nc4ccccc4s3)o2)c1)N1CCOCC1	18µM*	6%	?	-19	-13	?
CCN1CCN(c2ccc(NC(=O)c3cc(S(=O)(=O)N4CCCC4)ccc3Cl)cc2)CC1	?	4%	25%	21	8	26µM*
SMILES	TDP1 cell CPT	TDP1 inh	ELG1 DNA repair	IL-1B inflam inh	Giardia kill	TDP1 cell noCPT
COC(=O)c1cn(C(=O)c2cc(OC)c(OC)c(OC)c2)c2ccccc12	-21%	0%	-8%	17	12	?
Cc1ccc2c(c1)N(C(=O)CCC(=O)N1CCN(c3ccccc3)CC1)CCO2	?	.	-9%	7	-6	?
CN1C(=O)/C(=C/c2ccco2)SC1=Nc1ccc(N2CCOCC2)cc1	?	9%	?	2	-21	-13%
CC(C)(C)NCCOCCOc1ccc(Cl)cc1C(C)(C)C	?	-1%	-4%	-6	14	?
Cc1ccc2[nH]cc(C(c3ccccc3)c3cccs3)c2c1 (centres undefined)	?	1%	.	.	.	18µM*
Cc1cc(C)n(-c2cccc(C(=O)NCC3Cc4cc(Cl)cc(-c5cnccn5)c4O3)c2)n1 (centres undefined)	-4%[9.04 µM]	.	.	.	.	?
COc1ccc(NC(=O)c2nnn(Cc3nc(-c4cc(OC)c(OC)c(OC)c4)oc3C)c2C)cc1Cl	1%	0%	.	.	.	-13%
CC1(C(=O)NCc2cccs2)CCN1C(=O)Cc1ccc(Cl)cc1Cl (centres undefined)	?	.	.	5	.	?
CC(=O)n1cc([C@@H]2C=C(C(=O)NCc3ccccc3)O[C@H](OCc3ccc(CO)cc3)C2)c2ccccc21	7.3µM*	.	?	?	13	9.2µM*
CCn1nnnc1NCc1ccc(OCc2ccc(F)cc2Cl)c(OC)c1	?	11%	?	-58*	4	?
CN1C(=O)C(C)(C)c2cc(S(=O)(=O)NCc3ccc(C(=O)Nc4ccc(Cl)cc4)cc3)ccc21	18µM*	-5%	.	.	.	13µM*
CCC(C)(C)n1nnnc1CN(Cc1ccco1)Cc1cc2cc3c(cc2[nH]c1=O)OCO3	21µM*	0%	?	?	-22	16µM*
O=C(c1ccco1)N1CCC2(CC1)CN(c1ccccn1)C2	-21%	.	.	.	.	?
O=C(CSc1nnc(-c2ccccc2)n1Cc1ccco1)NCc1ccc2c(c1)OCO2	-13%	7%	16µM*	?	-1	-19%
CCOC(=O)[C@H]1[C@H]2COc3ccc(OC)cc3[C@@H]2N2C(=O)c3cc(OC)c(OC)cc3NC(=O)[C@@]12C	-35%	-1%	19%	-55*	0	-66%
CNS(=O)(=O)c1cccc(C(=O)OCC(=O)Nc2ccc(OC)cc2[N+](=O)[O-])c1	33µM*	-2%	4%	7	-3	6.5µM*
CCN1CCN(C(=O)N2CCOCC2)CC1	1%	-1%	2%	-2	0	-6%
CCN1C(c2ccc(F)cc2)=CS/C1=C(/C#N)c1nnc2n1-c1ccccc1SC2	?	.	.	-13	.	?
